Assay results published in PubChem BioAssay (NCI).
About 83,000 compounds went through this panel and 20% of them were active in at least one assay; those are over-represented in the sample as a whole.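 Compound tested at a single concentration for 48 hours in 96-well plates; a percent growth value below 10 was scored as active.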 Unmarked numbers belong to inactive results. Activity calls are given as the source filed them.

System: NCI-H226 lung
Assay: NCI-60 one-dose screen, 48 h (100 = growth as untreated, 0 = no growth, -100 = all killed)
Conditions: 10 µM unless noted

Row | SMILES | growth
1 | Cc1ccc2c3c(c(=O)[nH]c2c1)C1(C(C#N)=C(N)O3)c2cc(Br)ccc2-c2ccc(Br)cc21 | -17% (active)
2 | CCCCCCC1(C)NCCO1 (configuration not stated) | 103%
3 | COc1cc(CNS(=O)(=O)c2ccc(C)cc2)ccc1OCc1cn(-c2ccc(F)cc2)nn1 | 71.4%
4 | Cc1cc(N)c2cc(NC(=O)/C=C\c3ccccc3Cl)ccc2n1 | -70.7% (active)
5 | CCOC(=O)C(=Cc1cccc(Br)c1)C(=O)OCC | 45.2%
6 | COc1cc(NC(C)CCCNC(C)C)c2ncccc2c1OC (configuration not stated) | 95%
7 | COc1ccc2cc(-c3ccc(NC(C)=O)c(=O)o3)ccc2c1 | 94.4%
8 | COc1cc(CNS(=O)(=O)c2ccc(C)cc2)ccc1OCc1cn(-c2ccc(Br)cc2)nn1 | 93.5%
9 | O=S(=O)(NCCNc1cc(-c2c(-c3cccc(O)c3)nc3sccn23)ccn1)c1ccc(C(F)(F)F)cc1 | 38.1%
10 | COc1ccc(/C=N/C2=C(C#N)C(c3cccc(Cl)c3)c3c(ccc4ccccc34)O2)cc1 (configuration not stated) | 36%
11 | N#CC1C=CN(CC(N)=O)c2ccc3cccnc3c21 (configuration not stated) | 87.5%
12 | COc1ccc2c(c1)[n+]([O-])c(C(=O)/C=C/C=C(\Cl)c1cc(OC)c(OC)c(OC)c1)c(C)[n+]2[O-] | 103%
13 | O=S(=O)(Nc1ccc(Cl)cc1)c1ccc(-c2cnc(C3CC3)o2)cc1 | 61.4%
14 | Cc1nc2c(=O)[nH]c(SCC(=O)Nc3cccc(F)c3)nc2[nH]c1=O | 98.8%
15 | Nc1nc2c([nH]1)c1[nH]c3ccccc3c1c1[nH]c3ccccc3c21 | 78.3%
16 | O=C(Cn1cc(CN2CCCCCC2)nn1)Nc1ccc2c(ccn2Cc2ccccc2)c1 | 81.5%
17 | O=C(Nc1cc(Cl)ccc1O)c1ccc(Nc2ccnc(C(F)(F)F)c2)cc1 | 52.1%
18 | COc1cccc(NC(=O)Cn2cc(CN3CCN(c4ccnc5cc(Cl)ccc45)CC3)nn2)c1 | 81.6%
19 | CC(C)(C)n1cc(-c2ccnc(NCCNS(=O)(=O)c3cccc4ccccc34)c2)c(-c2cccc(F)c2)n1 | -25.7% (active)
20 | C/C(Nc1ccc(Cl)c(Cl)c1)=C1\CCOC1=O | 90.4%
21 | Cc1c(-c2nc3ccc(F)cc3c(=O)[nH]2)c2ccccc2n1C | 61.1%
22 | CC(C)n1cnc2c(=S)nc[nH]c21 | 107%
23 | Oc1c(Cl)cc(Cl)c2ccc(Cn3cc(-c4cc(C(F)(F)F)cc(C(F)(F)F)c4)nn3)nc12 | 82.1%
24 | COC(=O)c1c2c(c[n+]([O-])c1C)C(=O)C(NCc1ccccc1)=CC2=O | -9.27% (active)
25 | COc1ccc2[nH]cc(-c3nc(-c4cn(C)c5c(Cl)nccc45)cs3)c2c1 | 40.8%
26 | Clc1ccc(CNc2c3ccccc3nc3ccccc23)cc1 | 75.5%
27 | CCOC(=O)c1cc(-c2ccc([N+](=O)[O-])cc2)n(-c2ccc(C(=O)O)c(O)c2)c1C | 83.5%

System: NCI-H322M lung
Assay: as above
Conditions: 10 µM unless noted

Row | SMILES | growth
28 | COc1ccc(-c2cn(-c3cc(OC)c(OC)c(OC)c3)c(=O)n2C(C)=O)cc1 | 99.6%
29 | O=C1NC(=O)c2c1c1c3ccccc3ccc1c1[nH]c3ccc(Br)cc3c21 | 21%
30 | O=C(Cn1c2c(c3ccccc31)CCCC2)Nc1ccc(-c2nc3ccccc3s2)cc1 | 101%
31 | COc1ccc(C/C(C)=C(/c2ccc(OCCN3CCCCC3)cc2)c2ccc(OC(=O)NCc3ccccc3)cc2)cc1 | -81.7% (active)
32 | CC(C)OC(=O)c1ccc2[nH]c(O)c(C(=Nc3ccc(N(C)C(=O)CN4CCN(C)CC4)cc3)c3ccccc3)c2c1 | -6.59% (active)
33 | COc1cc(N2C(=O)[C@H](O)C2c2ccc(SC)cc2)cc(OC)c1OC (some centres not stated) | 37.1%
34 | CCCCOC(=O)OCc1cc(=O)c(O)co1 | 94.1%
35 | COc1ccc(C2=Nc3c/c(=C\c4c(O)[nH]c5ccc(Cl)cc45)ccc3=N2)cc1 | 81.9%
36 | O=C(Nc1cccc([N+](=O)[O-])c1)c1cc2ccccc2cc1O | 14.8%
37 | O=C(/C=C/c1cn(-c2ccccc2)nc1-c1ccc([N+](=O)[O-])cc1)c1ccc(Cl)cc1 | 75.1%
38 | CC(C)CCC[C@@H](C)[C@H]1CC[C@H]2[C@@H]3CC=C4C[C@@H](C(C(=O)O)C(=O)O)CC[C@]4(C)[C@H]3CC[C@]12C | -0.312% (active)
39 | CN(C)CCNC(=O)c1cccc(-c2cnc3ccc(-c4ccc5c(c4)OCO5)nn23)c1 | 58.6%
40 | N#Cc1c(-c2ccc(Cl)cc2)nc(SCC(=O)NC2=NN=C(c3ccccc3)CS2)[nH]c1=O | 89.7%
41 | Cc1ccc2c3c(c(=O)[nH]c2c1)C1(C(C#N)=C(N)O3)c2cc(Br)ccc2-c2ccc(Br)cc21 | 16.5%
42 | CCCCCCC1(C)NCCO1 (configuration not stated) | 87.3%
43 | COc1cc(CNS(=O)(=O)c2ccc(C)cc2)ccc1OCc1cn(-c2ccc(F)cc2)nn1 | 102%
44 | Cc1cc(N)c2cc(NC(=O)/C=C\c3ccccc3Cl)ccc2n1 | -83.3% (active)
45 | CCOC(=O)C(=Cc1cccc(Br)c1)C(=O)OCC | 65.5%
46 | COc1cc(NC(C)CCCNC(C)C)c2ncccc2c1OC (configuration not stated) | 99.7%
47 | COc1ccc2cc(-c3ccc(NC(C)=O)c(=O)o3)ccc2c1 | 92.2%

Row | SMILES | growth
48 | COc1cc(CNS(=O)(=O)c2ccc(C)cc2)ccc1OCc1cn(-c2ccc(Br)cc2)nn1 | 101%
49 | O=S(=O)(NCCNc1cc(-c2c(-c3cccc(O)c3)nc3sccn23)ccn1)c1ccc(C(F)(F)F)cc1 | 61.5%
50 | COc1ccc(/C=N/C2=C(C#N)C(c3cccc(Cl)c3)c3c(ccc4ccccc34)O2)cc1 (configuration not stated) | 62.7%
51 | N#CC1C=CN(CC(N)=O)c2ccc3cccnc3c21 (configuration not stated) | 97.3%
52 | COc1ccc2c(c1)[n+]([O-])c(C(=O)/C=C/C=C(\Cl)c1cc(OC)c(OC)c(OC)c1)c(C)[n+]2[O-] | 87.5%
53 | O=S(=O)(Nc1ccc(Cl)cc1)c1ccc(-c2cnc(C3CC3)o2)cc1 | 44%
54 | Cc1nc2c(=O)[nH]c(SCC(=O)Nc3cccc(F)c3)nc2[nH]c1=O | 106%
55 | Nc1nc2c([nH]1)c1[nH]c3ccccc3c1c1[nH]c3ccccc3c21 | 25.6%
56 | O=C(Cn1cc(CN2CCCCCC2)nn1)Nc1ccc2c(ccn2Cc2ccccc2)c1 | 94.8%
57 | O=C(Nc1cc(Cl)ccc1O)c1ccc(Nc2ccnc(C(F)(F)F)c2)cc1 | 61.7%
58 | COc1cccc(NC(=O)Cn2cc(CN3CCN(c4ccnc5cc(Cl)ccc45)CC3)nn2)c1 | 91.2%
59 | CC(C)(C)n1cc(-c2ccnc(NCCNS(=O)(=O)c3cccc4ccccc34)c2)c(-c2cccc(F)c2)n1 | 20.8%
60 | C/C(Nc1ccc(Cl)c(Cl)c1)=C1\CCOC1=O | 101%
61 | Cc1c(-c2nc3ccc(F)cc3c(=O)[nH]2)c2ccccc2n1C | 78.5%
62 | CC(C)n1cnc2c(=S)nc[nH]c21 | 112%
63 | Oc1c(Cl)cc(Cl)c2ccc(Cn3cc(-c4cc(C(F)(F)F)cc(C(F)(F)F)c4)nn3)nc12 | 103%
64 | COC(=O)c1c2c(c[n+]([O-])c1C)C(=O)C(NCc1ccccc1)=CC2=O | -8.65% (active)
65 | COc1ccc2[nH]cc(-c3nc(-c4cn(C)c5c(Cl)nccc45)cs3)c2c1 | 75.5%
66 | Clc1ccc(CNc2c3ccccc3nc3ccccc23)cc1 | 54.1%
67 | CCOC(=O)c1cc(-c2ccc([N+](=O)[O-])cc2)n(-c2ccc(C(=O)O)c(O)c2)c1C | 103%
